High-throughput results as filed in PubChem BioAssay.
Candida biofilm = kills Candida albicans biofilms; C. albicans biofilm + clotrimazole, Alamar Blue; inhibition, % at 6 µM; 85,000 tested, 0.14% active;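 active = inhibition above 20%; inactive = inhibition below 20%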;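 note: preformed 24 hr biofilms exposed to compound for 48 hr; 0% = biofilm without compound and 100% = blank killed by clotrimazole plus chlorhexidine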
ERb coact inh = blocks coactivator binding to human estrogen receptor beta; inhibition, % at 25.6 µM; Q92731; 86,000 tested, 1.3% active; TR-FRET ER-beta LBD / SRC1-Cy5 peptide binding; receptor agonist-loaded with 1 µM estradiol;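 active = compounds whose percent inhibition of the receptor-coactivator binding signal exceeds about 50% in the single-dose screen, limit read from the data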;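 note: 0% = receptor plus peptide wells without compound and 100% = peptide-only wells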
Smad3 inh = blocks human Smad3 binding to FoxH1 peptide. TR-FRET Smad3/Dy647-FoxH1 peptide binding, europium anti-His. inhibition, % at 25 µM. 88,000 tested, 0.29% active;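 active = compounds that reduce the energy-transfer binding signal between the protein and its labelled peptide by more than half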;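 note: 0% = Smad3 plus labelled peptide maximal FRET and 100% = peptide-only background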
ERa coact pot = ER-alpha (human) coactivator binding potentiation. 86,000 tested, 1.3% active. TR-FRET ERalpha-LBD/SRC-Cy5 coactivator binding, 2 h; 100 = basal binding, no effect. AID 639. coactivator binding (% of control), % at 25.6 µM. P03372; in the data active = activity above about 200%;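 note: binding measured in presence of low estradiol as agonist stimulus; 0% = peptide alone without receptor and 100% = receptor with peptide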
Target sequence (P03372 whole entry, looked up, the tested form may be a part): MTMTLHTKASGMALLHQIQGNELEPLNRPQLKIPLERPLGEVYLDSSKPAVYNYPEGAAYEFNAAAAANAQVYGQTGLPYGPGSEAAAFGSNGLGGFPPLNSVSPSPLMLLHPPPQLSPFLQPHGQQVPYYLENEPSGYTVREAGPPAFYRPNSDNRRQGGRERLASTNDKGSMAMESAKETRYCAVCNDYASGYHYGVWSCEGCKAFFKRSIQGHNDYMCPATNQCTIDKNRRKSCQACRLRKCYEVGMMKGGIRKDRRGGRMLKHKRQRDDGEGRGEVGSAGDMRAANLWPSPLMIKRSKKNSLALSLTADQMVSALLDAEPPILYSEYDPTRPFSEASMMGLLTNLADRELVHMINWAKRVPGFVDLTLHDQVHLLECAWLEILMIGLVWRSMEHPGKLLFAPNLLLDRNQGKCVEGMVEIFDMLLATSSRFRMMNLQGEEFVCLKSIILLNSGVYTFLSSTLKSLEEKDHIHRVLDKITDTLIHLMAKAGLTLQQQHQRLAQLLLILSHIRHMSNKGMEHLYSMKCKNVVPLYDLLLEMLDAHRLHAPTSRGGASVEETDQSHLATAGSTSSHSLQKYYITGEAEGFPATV
ERa coact inh = blocks coactivator binding to human estrogen receptor alpha; P03372; TR-FRET ER-alpha LBD / SRC-1 peptide, estradiol-bound; inhibition, % at 25.6 µM; 86,000 tested, 1.7% active; AID 629; in the data active = inhibition above about 50%;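 note: 0% = receptor plus peptide control and 100% = peptide only without receptor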
Numbers without * were called inactive; · = not tested or not shown; [ ] = another dose, or the depositor's remark. Rows were chosen to be rich in hits. Some 3.6% of all compounds tested hit in one or more screens of this group.

SMILES	Candida biofilm	ERb coact inh	Smad3 inh	ERa coact pot	ERa coact inh
Cc1ccc2[nH]c(-c3ccccc3)c(CN3CCOCC3)c(=O)c2c1	1	-1	2	103	0
COc1ccc(C(=O)CSc2nnc(-c3ccc(S(=O)(=O)N4CCOCC4)cc3)o2)cc1	1	18	-85	470*[fluorescence artefact?]	-6
O=C(COc1ccc2ccccc2c1)NC1CC1	2	2	0	94	2
COC(=O)c1cc(OC)c(OC)cc1NC(=O)c1oc2ccccc2c1C	2	-5	9	144	-3
O=C1c2ccccc2-c2cc([N+](=O)[O-])c([N+](=O)[O-])cc21	·	·	52*	·	·
COc1ccc(N(CC(=O)Nc2cc(C(=O)O)ccc2C)S(=O)(=O)c2c(C)noc2C)cc1	6	0	13	86	-2
Cc1ccc(S(=O)(=O)CC#CCOC(=O)c2ccc([N+](=O)[O-])cc2)cc1	3	17	10	125	15
Cc1ccc(CNC(=O)CCNC(=O)c2ccco2)cc1	10	-5	3	101	2
Cc1cc(C)n(-c2nnc(C)n2/N=C/c2cc(Br)ccc2OCc2ccccc2)n1	7	9	9	94	8
COC(=O)[C@H](C)NC(=O)Nc1cc(OC)ccc1OC	5	7	6	98	0
CN1CCC[C@H]1c1cccnc1.O=C(O)c1ccccc1O.O=C([OH2+])c1ccccc1O.O=C([OH2+])c1ccccc1O.O=C([OH2+])c1ccccc1O.[Cu]	·	·	97*	·	·
Cn1c(=O)c2c(nc(NCCNc3nc4c(c(=O)n(C)c(=O)n4C)n3C)n2C)n(C)c1=O	·	·	3	·	·
O=C(CSc1ncccc1C(=O)O)NCc1ccc(F)cc1	·	-7	5	107	-5
O=C(Nc1ccc2oc(-c3cccnc3)nc2c1)c1ccc(Br)o1	6	38	1	206*[fluorescence artefact?]	69*[fluorescence artefact?]
COc1ccc(C2c3c(oc4ccccc4c3=O)C(=O)N2c2ccccn2)cc1 (centres undefined)	0	6	-19	218*	6
CC(Sc1nnc(-c2cccs2)n1-c1ccccc1)C(=O)NCc1ccc2c(c1)OCO2 (centres undefined)	3	16	-17	77	11
Cn1c(C(=O)OC(C(=O)NC2CCCC2)c2ccncc2)cc2sccc21 (centres undefined)	10	25	6	90	18
COc1cc(C(=O)N2CCN(S(=O)(=O)c3ccc(F)cc3)CC2)cc(OC)c1OC	10	67*[fluorescence artefact?]	14	101	-5
Cc1nn(Cc2ccccc2)c(C)c1NC(=O)CSc1nc(-c2ccccc2)nc2c1cnn2-c1ccccc1	0	37	11	150	72*[fluorescence artefact?]
NCOC(=O)Cc1ccc(Br)cc1	·	·	73*	·	·
C=CCSC1=N/C(=C\c2ccc3c(c2)OCO3)C(=O)S1	5	1	3	83	6
CCCNC(=O)c1c(NC(=O)C2COc3ccccc3O2)sc2c1CCCC2 (centres undefined)	5	21	-12	110	19
COc1ccc(CCC(=O)NCc2ccco2)cc1	3	49	-3	212*[fluorescence artefact?]	58*[fluorescence artefact?]
C/C(N)=C(/C#N)C(=O)CSc1nnc(-c2ccc(OC(F)F)cc2)o1	1	62*	6	58	56*
O=C(COC(=O)c1cccnc1SCC(=O)NCc1ccccc1)NCc1ccccc1	5	11	-54	252*[fluorescence artefact?]	3
SMILES	Candida biofilm	ERb coact inh	Smad3 inh	ERa coact pot	ERa coact inh
O=C(NC1CCS(=O)(=O)C1)c1c(NC(=O)C2COc3ccccc3O2)sc2c1CCCC2 (centres undefined)	7	32	-85	148	59*
COc1ccc(-c2ccc(-c3noc(-c4ccc(OC)c(OC)c4)n3)c(OC)n2)cc1	4	44	14	87	80*
O=c1[nH]c2ccc(Cl)cc2c(-c2ccccc2)c1SC(=S)N1CCCCC1	8	-9	-17	38	2
Cc1nn2c(-c3cccc(NC(=O)CSc4nc5ccccc5o4)c3)nnc2c2ccccc12	2	55*	-14	200	69*[fluorescence artefact?]
Cc1cccc(N2CCN(c3nc4ccccc4n4cnnc34)CC2)c1C	0	29	-2	54	54*
COc1cccc(-c2nc(-c3ccc(NC(=O)Cc4ccccc4OC)cc3)no2)c1	1	13	4	197	26
Cn1c(CCNC(=O)c2ccccc2)nc2cc(NC(=O)C3CCCCC3)ccc21	2	2	-6	121	5
COc1cc(-c2nc(-c3ccccc3)c(-c3cccs3)[nH]2)cc(OC)c1OC	3	-5	8	252*	18
CC(C)Cn1c(N)c(C(=O)CSc2nnnn2-c2ccc(Cl)cc2)c(=O)n(C)c1=O	4	-2	4	327*	25
O=C(CSc1nnnn1-c1ccccc1)Nc1nsc(-c2ccccc2)n1	-4	9	5	143	27
N#C/C(=C\c1c(N2CCC(C(N)=O)CC2)nc2ccccn2c1=O)S(=O)(=O)c1ccccc1	1	53*	-10	94	23
COc1cc2c3nnc(-c4ccc(F)cc4)c-3cn(Cc3ccc(C)cc3)c2cc1OC	7	51*[fluorescence artefact?]	-83	591*[fluorescence artefact?]	6
CC1(C)CCC(=O)N[C@H]1CC(=O)C[C@@H]1NC(=O)CCC1(C)C	·	·	-2	·	·
CCN(CC)C(=O)CSC1=C(C#N)C(c2cccs2)C=C(C)N1 (centres undefined)	5	7	6	81	-5
COc1cc2cc(C(c3nnnn3C(C)(C)C)N3CCc4ccccc43)c(=O)[nH]c2cc1OC (centres undefined)	7	0	0	98	-7
CCN(CC)c1c(-c2ccccc2)c2cc(C)ccc2[nH]c1=O	12	40	50*[fluorescence artefact?]	248*[fluorescence artefact?]	26
COc1cc(NC(=O)c2cccs2)c(C(=O)OCC(=O)NCc2ccco2)cc1OC	-6	42	6	89	79*
Cc1cccc2cc(-c3nc4c(C)cccn4c3NCc3ccco3)c(=O)[nH]c12	1	4	11	93	3
O=S(=O)(Nc1nccs1)c1cc(Cl)ccc1Cl	10	51*	4	51	56*
Cc1ccc2nc(N3CCN(S(=O)(=O)c4ccc5c(c4)OCCO5)CC3)c(C#N)cc2c1	0	56*[fluorescence artefact?]	-4	258*[fluorescence artefact?]	49
Cc1cc(=O)n(C)c(=O)n1CC(=O)N1CCCCCC1	-6	-11	-8	99	-6
Cc1cccn2c(=O)c3cc(C(=O)N4CCc5ccccc54)n(C)c3nc12	9	1	11	143	-2
C#Cc1ccc(C(=O)Nc2cc(C(N)=O)ccc2N2CCOCC2)cc1	3	40	4	58	69*[fluorescence artefact?]
CC(C)[C@@H]1O[C@H](/C=C/c2ccccc2)OCC1(C)C	·	·	4	·	·
Cc1cc(F)c(F)c(C(=O)N2CCN(C)CC2)c1Cl	7	-1	-6	118	-5
